Experimental data reported in PubChem BioAssay (Tox21).
Results filed as inconclusive are left out. Active and inactive are the calls of the source. The call rests on the fitted dose curve; in most records, active means well fitted curve in the direction sought with a large enough effect in the repeat runs; inconclusive means weak or mixed curves; inactive means no such curve, though single readings can be large; an effect the other way counts as inactive or inconclusive.

Columns and labels:
[1] = A CellTox Green Cytotoxicity Assay to monitor cytotoxicity in HEK293 cells - 40 hour (AID 1224871); further: nearly all actives have a fitted effect of over 45% in size
Summary of the method: (§1)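 HEK293 cells premixed with CellTox Green dye were seeded at 600 cells/well and left 5 h at 37 C/5% CO2 before pin transfer of 23 nL compound in DMSO. Fluorescence from dye bound to dead-cell DNA was read during 40 h treatment.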

[2] = qHTS RealTime-Glo MT Cell Viability Assay in HEK293 cells - 16 hour (AID 1224872); further: top concentration of the series differs between compounds; nearly all actives have a fitted effect of over 50% in size
Summary of the method: (§2)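 Luminescence generated by NanoLuc from substrate produced by living HEK293 cells served as the viability signal. Each value reflects the reading at its stated time point during continuous 40 h compound exposure at 37 C.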

[3] = qHTS RealTime-Glo MT Cell Viability Assay in HepG2 cells - 8 hour (AID 1224873); further: nearly all actives have a fitted effect of over 55% in size
Summary of the method: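 HepG2 cells (600/well) mixed with RealTime-Glo MT reagent, settled 5 h at 37 C/5% CO2 before compound addition. Nonlytic NanoLuc luminescence from viable-cell prosubstrate reduction read repeatedly during 40 h treatment at 37 C.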

[4] = qHTS RealTime-Glo MT Cell Viability Assay in HEK293 cells - 40 hour (AID 1224874); settings: RealTime-Glo luminescence; max response: hits give low values; further: nearly all actives have a fitted effect of over 50% in size
Summary of the method: (§3)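 HEK293 cells mixed with RealTime-Glo reagents (NanoLuc plus cell-permeant prosubstrate) at 600 cells/well, preincubated 5 h at 37 C/5% CO2, then given 23 nL compound in DMSO. Nonlytic luminescence from viable cells was read at 0, 8, 16, 24, 32 and 40 h.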

[5] = A CellTox Green Cytotoxicity Assay to monitor cytotoxicity in HEK293 cells - 24 hour (AID 1224875); further: series mostly up to about 77 µM; nearly all actives have a fitted effect of over 45% in size
Summary of the method: as §1

[6] = A CellTox Green Cytotoxicity Assay to monitor cytotoxicity in HepG2 cells - 16 hour (AID 1224876); further: nearly all actives have a fitted effect of over 45% in size
Summary of the method: (§4)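 HepG2 cells were seeded together with the CellTox Green dye at 600 cells/well, left 5 h at 37 C/5% CO2, then given compounds in DMSO. Fluorescence from dye bound to dead-cell DNA was read repeatedly over 40 h of treatment at 37 C.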

[7] = qHTS RealTime-Glo MT Cell Viability Assay in HepG2 cells - 32 hour (AID 1224877); further: nearly all actives have a fitted effect of over 55% in size
Summary of the method: (§5)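 Tox21 10K library screened in qHTS format on HepG2 cells carrying RealTime-Glo reagents. Compounds were added after a 5 h preincubation, and the luminescent signal from continuous culture was measured repeatedly during 40 h treatment.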

[8] = A CellTox Green Cytotoxicity Assay to monitor cytotoxicity in HepG2 cells - 24 hour (AID 1224878); further: nearly all actives have a fitted effect of over 45% in size
Summary of the method: as §4

[9] = A CellTox Green Cytotoxicity Assay to monitor cytotoxicity in HepG2 cells - 40 hour (AID 1224879); further: nearly all actives have a fitted effect of over 40% in size
Summary of the method: as §4

[10] = qHTS RealTime-Glo MT Cell Viability Assay in HEK293 cells - 0 hour (AID 1224880)
Summary of the method: as §3

[11] = A CellTox Green Cytotoxicity Assay to monitor cytotoxicity in HEK293 cells - 32 hour (AID 1224881); further: nearly all actives have a fitted effect of over 40% in size
Summary of the method: as §1

[12] = A CellTox Green Cytotoxicity Assay to monitor cytotoxicity in HepG2 cells - 0 hour (AID 1224882); further: nearly all actives have a fitted effect of over 35% in size
Summary of the method: as §4

[13] = A CellTox Green Cytotoxicity Assay to monitor cytotoxicity in HEK293 cells - 8 hour (AID 1224884); further: nearly all actives have a fitted effect of over 35% in size
Summary of the method: as §1

[14] = qHTS RealTime-Glo MT Cell Viability Assay in HepG2 cells - 16 hour (AID 1224885); further: nearly all actives have a fitted effect of over 50% in size
Summary of the method: as §5

[15] = qHTS RealTime-Glo MT Cell Viability Assay in HEK293 cells - 24 hour (AID 1224886); further: top concentration of the series differs between compounds; nearly all actives have a fitted effect of over 50% in size
Summary of the method: as §2

[16] = qHTS RealTime-Glo MT Cell Viability Assay in HEK293 cells - 8 hour (AID 1224887)
Summary of the method: as §3

[17] = A CellTox Green Cytotoxicity Assay to monitor cytotoxicity in HEK293 cells - 16 hour (AID 1224888); further: nearly all actives have a fitted effect of over 35% in size
Summary of the method: as §1

[18] = qHTS RealTime-Glo MT Cell Viability Assay in HepG2 cells - 0 hour (AID 1224889); further: nearly all actives have a fitted effect of over 50% in size
Summary of the method: as §5

[19] = A CellTox Green Cytotoxicity Assay to monitor cytotoxicity in HepG2 cells - 8 hour (AID 1224890); further: nearly all actives have a fitted effect of over 45% in size
Summary of the method: as §4

[20] = A CellTox Green Cytotoxicity Assay to monitor cytotoxicity in HepG2 cells - 32 hour (AID 1224883); further: nearly all actives have a fitted effect of over 50% in size
Summary of the method: as §4
On the % scale 0 is the no-effect control and ±100 the full control effect.

COC(=O)C(C)Oc1ccc(Oc2ccc(Cl)cc2Cl)cc1 (stereo not given)
inactive: Potency [1] | Potency [2] | Potency [3] | max response [4] -8.07% | Potency [5] | Potency [6] | Potency [7] | Potency [8] | Potency [9] | outcome [10] | Potency [11] | outcome [12] | Potency [13] | Potency [14] | Potency [15] | Potency [16] | Potency [17] | Potency [18] | Potency [19]

CCC1(c2ccccc2)C(=O)N=C(O)NC1=O (stereo not given)
inactive: Potency [1] | Potency [2] | Potency [3] | max response [4] 9.07% | Potency [5] | Potency [6] | Potency [7] | Potency [8] | Potency [9] | outcome [10] | Potency [11] | outcome [12] | Potency [13] | Potency [14] | Potency [15] | Potency [16] | Potency [17] | Potency [18] | Potency [19]

CNC(=O)Oc1cccc(C(C)C)c1
inactive: Potency [1] | Potency [2] | Potency [3] | max response [4] -3.66% | Potency [5] | Potency [6] | Potency [7] | Potency [8] | Potency [9] | outcome [10] | Potency [11] | outcome [12] | Potency [20] | Potency [14] | Potency [15] | Potency [16] | Potency [17] | Potency [18] | Potency [19]

O=C(CCN1CC1)OCC(CO)(COC(=O)CCN1CC1)COC(=O)CCN1CC1
inactive: Potency [1] | Potency [2] | Potency [3] | max response [4] 0.103% | Potency [5] | Potency [6] | Potency [7] | Potency [8] | Potency [9] | outcome [10] | Potency [11] | outcome [12] | Potency [20] | Potency [13] | Potency [15] | Potency [16] | Potency [17] | Potency [19]

Cc1ncc(CNC(=O)N(CCCl)N=O)c(N)n1
inactive: Potency [1] | Potency [2] | Potency [3] | max response [4] 2.69% | Potency [5] | Potency [6] | Potency [7] | Potency [8] | Potency [9] | outcome [10] | Potency [11] | outcome [12] | Potency [20] | Potency [14] | Potency [15] | Potency [16] | Potency [17] | Potency [18] | Potency [19]

CC(CCc1ccccc1)NC(C)C(O)c1ccc(O)cc1 (stereo not given)
inactive: Potency [1] | Potency [2] | Potency [3] | max response [4] -21.9% | Potency [5] | Potency [6] | Potency [7] | Potency [8] | Potency [9] | outcome [10] | Potency [11] | outcome [12] | Potency [20] | Potency [13] | Potency [15] | Potency [16] | Potency [17] | Potency [19]

CC1(C)CON(Cc2ccccc2Cl)C1=O
inactive: Potency [1] | Potency [2] | Potency [3] | max response [4] -0.432% | Potency [5] | Potency [6] | Potency [7] | Potency [8] | Potency [9] | outcome [10] | Potency [11] | outcome [12] | Potency [13] | Potency [14] | Potency [15] | Potency [16] | Potency [17] | Potency [18] | Potency [19]

COc1cc(OC)nc(Oc2cccc(Oc3nc(OC)cc(OC)n3)c2C(=O)O)n1
inactive: Potency [1] | Potency [2] | Potency [3] | max response [4] -0.579% | Potency [5] | Potency [6] | Potency [7] | Potency [8] | Potency [9] | outcome [10] | Potency [11] | outcome [12] | Potency [20] | Potency [14] | Potency [15] | Potency [16] | Potency [17] | Potency [18] | Potency [19]

CC(C)CC#N
inactive: Potency [1] | Potency [2] | Potency [3] | max response [4] 8.82% | Potency [5] | Potency [6] | Potency [7] | Potency [8] | Potency [9] | outcome [10] | Potency [11] | outcome [12] | Potency [13] | Potency [14] | Potency [15] | Potency [16] | Potency [17] | Potency [18] | Potency [19]

CC(C=O)Cc1ccc2c(c1)OCO2 (stereo not given)
inactive: Potency [1] | Potency [2] | Potency [3] | max response [4] 0.337% | Potency [5] | Potency [6] | Potency [7] | Potency [8] | Potency [9] | outcome [10] | Potency [11] | outcome [12] | Potency [20] | Potency [14] | Potency [15] | Potency [16] | Potency [17] | Potency [18] | Potency [19]

CCCSC(=O)Cl
inactive: Potency [1] | Potency [2] | Potency [3] | max response [4] 9.13% | Potency [5] | Potency [6] | Potency [7] | Potency [8] | Potency [9] | outcome [10] | Potency [11] | outcome [12] | Potency [20] | Potency [14] | Potency [15] | Potency [16] | Potency [17] | Potency [18] | Potency [19]

COC(=O)C(c1ccccc1)C1CCCCN1 (stereo not given)
inactive: Potency [1] | Potency [2] | Potency [3] | max response [4] 2.03% | Potency [5] | Potency [6] | Potency [7] | Potency [8] | Potency [9] | outcome [10] | Potency [11] | outcome [12] | Potency [20] | Potency [14] | Potency [15] | Potency [16] | Potency [17] | Potency [18] | Potency [19]

Cc1nc(N)nc(N)n1
inactive: Potency [1] | Potency [2] | Potency [3] | max response [4] -3.78% | Potency [5] | Potency [6] | Potency [7] | Potency [8] | Potency [9] | outcome [10] | Potency [11] | outcome [12] | Potency [13] | Potency [14] | Potency [15] | Potency [16] | Potency [17] | Potency [18] | Potency [19]

C[N+](=O)[O-]
inactive: Potency [1] | Potency [2] | Potency [3] | max response [4] 18.3% | Potency [5] | Potency [6] | Potency [7] | Potency [8] | Potency [9] | outcome [10] | Potency [11] | outcome [12] | Potency [20] | Potency [15] | Potency [16] | Potency [17] | Potency [18] | Potency [19]

CC1CCC(=O)O1 (stereo not given)
inactive: Potency [1] | Potency [2] | Potency [3] | max response [4] -22.6% | Potency [5] | Potency [6] | Potency [7] | Potency [8] | Potency [9] | outcome [10] | Potency [11] | outcome [12] | Potency [20] | Potency [13] | Potency [15] | Potency [17] | Potency [19]
